Experimental data from PubChem BioAssay (EPA / NIEHS).
Results filed as inconclusive are left out. Calls of active or inactive are those of the source. How the source made its calls: active means hit-call score of the fitted dose curve at least 0.9, where 1 is the maximum; inconclusive means response in the unintended direction; inactive means score below 0.9.

These molecules were tested on Cytochrome P450 3A4 (Homo sapiens) (UniProt P08684) (assay: CLD_CYP3A4_24hr: CellzDirect (CLD) Gene Expression Assay for xenobiotic metabolism (CYP3A4) at 24 hours (AID 2283689)).
Cytochrome P450 3A4 (Homo sapiens), sequence (P08684 whole entry, looked up): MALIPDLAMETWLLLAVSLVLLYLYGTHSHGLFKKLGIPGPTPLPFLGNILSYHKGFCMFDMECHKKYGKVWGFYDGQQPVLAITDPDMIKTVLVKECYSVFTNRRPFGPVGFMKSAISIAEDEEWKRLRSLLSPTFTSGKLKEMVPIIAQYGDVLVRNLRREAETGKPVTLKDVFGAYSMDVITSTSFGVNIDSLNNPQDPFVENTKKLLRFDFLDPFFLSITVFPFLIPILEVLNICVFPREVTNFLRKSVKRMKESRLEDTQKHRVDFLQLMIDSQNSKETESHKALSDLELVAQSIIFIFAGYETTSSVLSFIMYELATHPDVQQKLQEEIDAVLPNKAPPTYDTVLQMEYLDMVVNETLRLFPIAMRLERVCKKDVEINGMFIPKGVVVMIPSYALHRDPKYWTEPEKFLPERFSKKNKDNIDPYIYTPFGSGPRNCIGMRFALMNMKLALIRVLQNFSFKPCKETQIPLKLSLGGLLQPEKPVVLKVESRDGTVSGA
Experimental: CLD_24hr is a cell-based, multiplexed-readout assay that uses hepatocyte, a human liver primary cell, with measurements taken at 24 hours after chemical dosing in a 96-well plate.CLD_CYP3A4_24hr is one of 16 assay component(s) measured or calculated from the CLD_24hr assay. It is designed to make measurements of mRNA induction, a form of inducible reporter, as detected with chemiluminescence signals by Quantitative Nuclease Protection Assay (qNPA) technology.Data from the assay component CLD_CYP3A4_24hr was analyzed at the endpoint, CLD_CYP3A4_24hr, in the positive analysis fitting direction relative to DMSO as the negative control and baseline of activity. Using a type of inducible reporter, gain-of-signal activity can be used to understand changes in the reporter gene as they relate to the gene CYP3A4. Furthermore, this assay endpoint can be referred to as a primary readout. To generalize the intended target to other relatable targets, this assay endpoint is annotated to the cyp intended target family, where subfamily is xenobiotic metabolism.
Human hepatocyte cultures were treated daily for two consecutive days with fresh dosing solutions containing appropriate concentrations of the 320 ToxCast chemicals (chemical identities were blinded to CellzDirect and other ToxCast collaborators), vehicle control (0.2% DMSO), and positive control inducers as summarized in Table 1. Due to the large number of treatment groups and chemicals examined, the ToxCast chemicals were divided into two groups (spanning two independent cultures of hepatocytes from separate donor preparations (Hu778: ToxCast plates 1 and 2; Hu776: ToxCast plates 3 and 4). Each preparation of human hepatocyte cultures was treated with respective vehicle control, medium only control, set of six positive controls/reference chemicals for the five hepatic receptor pathways, and a subset of eight of the ToxCast chemicals (indoxacarb, pyrithiobac-sodium, norflurazon, cyhalofop-butyl, methomyl, thiram, acetochlor, and propiconazole). These replicate data, coupled with internal replicates designed within the blinded ToxCast chemical library, provided additional data to evaluate interindividual differences between hepatocyte preparations and their potential impact on chemical profiles.Cell morphology and integrity were evaluated using phase-contrast microscopy as an indicator of hepatocyte cell health (Tyson & Green, 1987). Cultures for each treatment group (i.e., media, vehicle [0.2% DMSO], positive control inducers [multiple concentrations], and the ToxCast chemicals [multiple concentrations]) were observed and cell morphology was assessed relative to vehicle control cultures at each harvest time point (0, 6, 24, or 48 h). […] Images were evaluated at the conclusion of the study to assess changes in cell integrity and account for the effects of chemical exposure on uncharacteristic changes in concentration-dependent gene expression profiles. The results from these determinations of apparent cytotoxicity were annotated (yes/no) alongside the corresponding qNPA data for reference.At the conclusion of each treatment period, hepatocyte cultures (96-well) were washed with 1 volume of HBSS, lysed by addition of 25 ul ArrayPlate lysis buffer (HTG, Tucson, AZ), and 70 ul/well of Denaturation Oil, denatured by incubation at 95C for 10 min, and frozen at approximately -70C until analysis by nuclease protection assay (qNPA) (Roberts et al., 2007). For qNPA analysis, cell lysates were thawed at 50C for approximately 30 min, qNPA probes were added, and samples were incubated at 95C for 10 min to begin the detection process by denaturing the target RNA, dissociating the duplexes and secondary structure hybridization. At the conclusion of the hybridization period, S1 nuclease reagent was added to each sample to digest all nonprotected nucleotides at 50C for 60-90 min. […]
With OCCOc1ccccc1 the outcome was “inactive”. For CC1(c2ccc(Oc3ccccc3)cc2)OC(=O)N(Nc2ccccc2)C1=O (stereo not drawn), the outcome was “inactive”. For N#Cc1c(Cl)c(Cl)c(Cl)c(C#N)c1Cl, the outcome was “inactive”. In the case of CCC(C)(C)C(=O)OC1=C(c2ccc(Cl)cc2Cl)C(=O)OC12CCCCC2, the AC50 is reported as 0.0493 µM (active). In the case of CCS(=O)(=O)c1cccnc1S(=O)(=O)NC(=O)Nc1nc(OC)cc(OC)n1, the AC50 is reported as 20 µM (active). In the case of CC(C)OC(=O)Nc1cccc(Cl)c1, the AC50 is reported as 16 µM (active). With CCN(CC)C(=O)SCc1ccc(Cl)cc1 the AC50 was 20 µM (active). In the case of O=C(NC(=O)c1c(F)cccc1F)Nc1ccc(OC(F)(F)C(F)OC(F)(F)F)c(Cl)c1 (stereo not drawn), the outcome is reported as “inactive”. In the case of CCC(C)(NC(=O)c1cc(Cl)c(C)c(Cl)c1)C(=O)CCl (stereo not drawn), the AC50 is reported as 4.49 µM (active). Oc1ccc(Cl)cc1Cc1ccccc1 was tested, and the outcome was “inactive”. With O=S1OCC2C(CO1)C1(Cl)C(Cl)=C(Cl)C2(Cl)C1(Cl)Cl (stereo not drawn) the AC50 was 20 µM (active). O=S(=O)(O)C(F)(F)C(F)(F)C(F)(F)C(F)(F)C(F)(F)C(F)(F)C(F)(F)C(F)(F)F was tested, and the outcome was “inactive”. With CCOC1Oc2ccc(OS(C)(=O)=O)cc2C1(C)C (stereo not drawn) the AC50 was 20 µM (active). In the case of CCOCN(C(=O)CCl)c1c(C)cccc1CC, the AC50 is reported as 3 µM (active). With COP(=S)(OC)Oc1ccc(SC)c(C)c1 the outcome was “inactive”. For COC(=O)c1ccccc1CS(=O)(=O)NC(=O)Nc1nc(OC)cc(OC)n1, the outcome was “inactive”. In the case of CNC(=O)/C=C(\C)OP(=O)(OC)OC, the outcome is reported as “inactive”. With CCC(C)Nc1c([N+](=O)[O-])cc(C(C)(C)C)cc1[N+](=O)[O-] (stereo not drawn) the AC50 was 3.84 µM (active). For CNC(=O)Oc1ccccc1OC(C)C, the AC50 was 5.41 µM (active). CCCN(CCC)c1c([N+](=O)[O-])cc(C(F)(F)F)cc1[N+](=O)[O-] was tested, and the AC50 was 5.68 µM (active). For Clc1ccccc1-c1nnc(-c2ccccc2Cl)nn1, the AC50 was 3.97 µM (active). CC1(C)C(C=C(Cl)Cl)C1C(=O)OC(C#N)c1ccc(F)c(Oc2ccccc2)c1 (stereo not drawn) was tested, and the outcome was “inactive”. COC(=O)c1ccccc1S(=O)(=O)NC(=O)N(C)c1nc(C)nc(OC)n1 was tested, and the outcome was “inactive”. CCCN(CCOc1c(Cl)cc(Cl)cc1Cl)C(=O)n1ccnc1 was tested, and the AC50 was 0.57 µM (active). C[C@H]1[C@H](c2ccc(Cl)cc2)SC(=O)N1C(=O)NC1CCCCC1 was tested, and the AC50 was 3.56 µM (active). With Cc1cc(C)nc(NC(=O)NS(=O)(=O)c2ccccc2C(=O)OC2COC2)n1 the AC50 was 20 µM (active). With O=C(O)CCCOc1ccc(Cl)cc1Cl the outcome was “inactive”. For CCOc1nc(NC)nc(NC(=O)NS(=O)(=O)c2ccccc2C(=O)OC)n1, the outcome was “inactive”. In the case of COC(=O)c1ccccc1S(=O)(=O)NC(=O)Nc1nc(C)nc(OC)n1, the outcome is reported as “inactive”. O=[N+]([O-])c1c(Cl)c(Cl)c(Cl)c(Cl)c1Cl was tested, and the outcome was “inactive”. O=C(O)C(F)(F)C(F)(F)C(F)(F)C(F)(F)C(F)(F)C(F)(F)C(F)(F)F was tested, and the AC50 was 20 µM (active). In the case of CC(C)N(C(=O)COc1nnc(C(F)(F)F)s1)c1ccc(F)cc1, the outcome is reported as “inactive”. For Cc1[nH]c(=O)n(C(C)(C)C)c(=O)c1Cl, the outcome was “inactive”. With CCc1ccc(C(=O)NN(C(=O)c2cc(C)cc(C)c2)C(C)(C)C)cc1 the AC50 was 3.67 µM (active). With CC(C)(C)C(O)/C(=C\c1ccc(Cl)cc1Cl)n1cncn1 (stereo not drawn) the AC50 was 0.98 µM (active). In the case of CNC(=O)Oc1cccc(N=CN(C)C)c1, the outcome is reported as “inactive”. In the case of O=[N+]([O-])/N=C1\NCCN1Cc1ccc(Cl)nc1, the outcome is reported as “inactive”. In the case of COP(=S)(OC)Oc1ccc([N+](=O)[O-])cc1, the outcome is reported as “inactive”.
